An excerpt weighted towards active compounds, which were near 3.5% of everything screened.
GPR151 activ – activators of human GPR151, primary screen, cell-based, PathHunter beta-arrestin, luminescence | G-protein coupled receptor 151 (Homo sapiens), Q8TDV0 | PathHunter beta-arrestin GPR151 cells | activation, % at 11.2 µM | 650,000 tested, 1% active | AID 1508602, 2020; in the data active means activation above about 4.9%
FBW7 activator – FBW7 E3 ligase activators, primary screen, biochemical, AlphaScreen, human. F-box/WD repeat-containing protein 7 (Homo sapiens), Q969H0. 650,000 tested, 0.13% active. AlphaScreen FBW7–phospho-cyclin E peptide binding, activator screen. normalized activity (activation), % at 26.1 µM. AID 1259310, 2017; in the data active means normalized activity above about 1.9%;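 further: purified mutant Fbw7 with reduced substrate affinity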
MITF primary – MITF inhibitors, primary screen, biochemical, AlphaScreen, human. inhibition, % at 2.6 µM. Microphthalmia-associated transcription factor (Homo sapiens), O75030. AlphaScreen MITF homodimerization, bead proximity signal. 650,000 tested, 0.91% active; in the data active means inhibition above about 50%
TEAD-YAP inh – TEAD-YAP interaction inhibition, primary screen, TEAD-YAP interaction inhibitor project, luminescence, HEK-TIYL cells. TEAD-Gal4/YAP UAS-luciferase luminescence. inhibition, % at 9.12 µM. 640,000 tested, 1.4% active. AID 1259422, 2018; in the data active means inhibition above about 32%
GPR151 confirm – GPR151 activators, triplicate retest, confirmation, cell-based, PathHunter beta-arrestin, luminescence; shares compounds with GPR151 activ; GPR151 PathHunter beta-arrestin cells, 90 min; % of EA-reagent control over plate median; activation, % at 11.2 µM; 6,700 tested, under 10 active; AID 1508609, 2020;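 active means mean percent activation across replicates above the confirmation screen cutoff of 4.91%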
GPR119 counter – GPR119 activators in beta-arrestin cells, counter-screen for GPR151 activator project, cell-based, PathHunter beta-arrestin, luminescence, triplicate. 90 min; 0 = compound-well median, 100 = enzyme-acceptor control. shares compounds with GPR151 activ. 6,700 tested, 0.3% active. activation, % at 11.2 µM. AID 1508611, 2020;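 active means mean percent activation in the counterscreen above 29.09%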;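 further: counterscreen on off-target GPR119 to flag nonselective hits from the GPR151 activator screen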
Target sequence (Q8TDV5 whole entry, looked up): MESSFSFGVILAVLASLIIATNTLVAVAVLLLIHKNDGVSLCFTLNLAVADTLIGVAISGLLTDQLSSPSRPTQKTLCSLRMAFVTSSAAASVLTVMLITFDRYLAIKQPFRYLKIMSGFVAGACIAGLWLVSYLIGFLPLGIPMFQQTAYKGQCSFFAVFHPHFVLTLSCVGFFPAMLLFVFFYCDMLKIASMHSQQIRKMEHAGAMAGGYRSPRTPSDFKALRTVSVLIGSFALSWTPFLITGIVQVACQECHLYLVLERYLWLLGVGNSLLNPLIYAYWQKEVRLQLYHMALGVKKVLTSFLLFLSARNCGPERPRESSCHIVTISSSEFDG
Numbers stand for hits.

O=C(CSc1ccc(F)cc1)Nc1ccc(Cl)c(N2CCCS2(=O)=O)c1 was read as GPR151 activ 12.2, FBW7 activator inactive, MITF primary inactive, TEAD-YAP inh inactive, GPR151 confirm inactive and GPR119 counter inactive.
`Cc1cccc(C(O)(C(=O)NNC(=O)C(=O)/C=C(\O)c2ccccc2)c2cccc(C)c2)c1` gave GPR151 activ inactive, FBW7 activator inactive, MITF primary inactive and TEAD-YAP inh inactive.
Screening CC(O)CCC(=O)N/N=C/c1cc([N+](=O)[O-])ccc1O (stereo not drawn) returned GPR151 activ 10, FBW7 activator inactive, MITF primary inactive, TEAD-YAP inh inactive, GPR151 confirm inactive and GPR119 counter inactive.
Screening NC(COP(=O)(O)O)C(=O)O (stereo not drawn) returned GPR151 activ 5.5, FBW7 activator inactive, MITF primary inactive, TEAD-YAP inh inactive, GPR151 confirm inactive and GPR119 counter inactive.
For CCCCC1=CC2=CC(=O)C(C)(OC(=O)CCc3ccccc3)C(=O)C2=CO1 (stereo not drawn) the results were GPR151 activ 8.4, FBW7 activator inactive, MITF primary inactive, GPR151 confirm inactive and GPR119 counter inactive.
Screening COc1ccc(/C(O)=C2/C(=O)C(=O)N(CCN3CCOCC3)C2c2ccc(C(C)(C)C)cc2)cc1 (stereo not drawn) returned GPR151 activ 7.0, FBW7 activator inactive, MITF primary inactive, TEAD-YAP inh inactive, GPR151 confirm inactive and GPR119 counter inactive.
For COc1ccc2c(c1)NC1(CCCN(CCN3C(=O)c4ccccc4C3=O)C1)c1cccn1-2 (stereo not drawn) the results were GPR151 activ 5.4, FBW7 activator inactive, MITF primary inactive, TEAD-YAP inh inactive, GPR151 confirm inactive and GPR119 counter inactive.
Screening COc1ccc(/C=N/NC(=O)CNc2ccc(F)cc2)cc1 returned GPR151 activ inactive, FBW7 activator inactive, MITF primary inactive and TEAD-YAP inh inactive.
`Cc1cccc(OCC(=O)NCc2cccnc2)c1` gave GPR151 activ inactive, FBW7 activator inactive, MITF primary inactive and TEAD-YAP inh inactive.
O=Cc1cccc(-c2ccc(NCCN3CCOCC3)nc2)c1 was read as GPR151 activ 5.2, FBW7 activator inactive, MITF primary inactive, TEAD-YAP inh inactive, GPR151 confirm inactive and GPR119 counter inactive.
For CCOC(=O)C(NC(=O)/C(=C\c1ccc(Br)cc1)NC(=O)c1ccccc1)C(C)O (stereo not drawn) the results were GPR151 activ inactive, FBW7 activator inactive, MITF primary inactive and TEAD-YAP inh inactive.
`COCCCn1c(-c2ccc(C(C)(C)C)cc2)n[nH]c1=S` gave GPR151 activ 12.3, FBW7 activator inactive, MITF primary inactive, TEAD-YAP inh inactive, GPR151 confirm inactive and GPR119 counter inactive.
`CCc1ccc(OCCCC(=O)NCc2ccco2)cc1` gave GPR151 activ 6.6, FBW7 activator inactive, MITF primary inactive, TEAD-YAP inh inactive, GPR151 confirm inactive and GPR119 counter inactive.
Screening CCN(CC)c1ccc(/C=N/N2CCN(C)CC2)c(O)c1 returned GPR151 activ inactive, FBW7 activator inactive, MITF primary inactive and TEAD-YAP inh inactive.
CN1CCN(C(=S)Nc2cccc(Cl)c2)CC1 was read as GPR151 activ inactive, FBW7 activator inactive, MITF primary inactive and TEAD-YAP inh inactive.
CC(=O)Nc1ccc2oc(-c3ccncc3)nc2c1 was read as GPR151 activ 5.1, FBW7 activator inactive, MITF primary inactive, TEAD-YAP inh inactive, GPR151 confirm inactive and GPR119 counter inactive.
For O=C(c1ccco1)N1CCN(S(=O)(=O)c2ccc(I)cc2)CC1 the results were GPR151 activ inactive, FBW7 activator inactive, MITF primary inactive and TEAD-YAP inh inactive.
For CCOc1ccccc1Nc1nc(-c2c(C)nc3ccccn23)cs1 the results were GPR151 activ inactive, FBW7 activator inactive, MITF primary inactive and TEAD-YAP inh inactive.
`CCOc1ccc(/C=N/NC(=O)Cc2n[nH]c(=O)[nH]c2=O)cc1OC` gave GPR151 activ inactive, FBW7 activator inactive, MITF primary inactive and TEAD-YAP inh inactive.
Cc1ccc(OCCNC(=O)C(=O)Nc2ccccc2F)cc1C was read as GPR151 activ 5.2, FBW7 activator inactive, MITF primary inactive, TEAD-YAP inh inactive, GPR151 confirm inactive and GPR119 counter inactive.
O=C(Cn1cncn1)N1CCN(c2ncccn2)CC1 was read as GPR151 activ 7.0, FBW7 activator inactive, MITF primary inactive, TEAD-YAP inh inactive, GPR151 confirm inactive and GPR119 counter inactive.
Cc1cccc(NS(=O)(=O)c2nnc(NC(=O)c3ccccc3F)s2)c1 was read as GPR151 activ inactive, FBW7 activator inactive, MITF primary inactive and TEAD-YAP inh inactive.
For COC(=O)c1ccc(OC)c(CN2CCC3(CC2)NC(=O)c2ccccc2O3)c1 the results were GPR151 activ inactive, FBW7 activator inactive, MITF primary inactive and TEAD-YAP inh inactive.
O=C(Nc1ccc(F)c(Cl)c1)c1cccc(C(=O)Nc2ccc(F)c(Cl)c2)c1 was read as GPR151 activ inactive, FBW7 activator inactive, MITF primary inactive and TEAD-YAP inh inactive.
`O=C(CNC(=O)Cc1ccccc1)NCC(=O)OCc1ccccc1` gave GPR151 activ inactive, FBW7 activator inactive, MITF primary inactive and TEAD-YAP inh inactive.
`CC(=O)COc1ccc2c(oc(=O)c3ccccc32)c1C` gave GPR151 activ 7.0, FBW7 activator inactive, MITF primary inactive, TEAD-YAP inh inactive, GPR151 confirm inactive and GPR119 counter inactive.
For Cc1ccccc1C(=O)Nc1ccc(S(=O)(=O)N2CCN(C)CC2)cc1 the results were GPR151 activ 6.7, FBW7 activator inactive, MITF primary inactive, TEAD-YAP inh inactive, GPR151 confirm inactive and GPR119 counter inactive.
For Cc1cc(C)cc(C(=O)Nc2ccc([N+](=O)[O-])cc2C)c1 the results were GPR151 activ 8.9, FBW7 activator inactive, MITF primary inactive, TEAD-YAP inh inactive, GPR151 confirm inactive and GPR119 counter inactive.
C=CCn1c(SCC(=O)c2cc(OC)c(OC)cc2C)nc2sc3c(c2c1=O)CCCC3 was read as GPR151 activ inactive, FBW7 activator inactive, MITF primary inactive and TEAD-YAP inh inactive.
